# Assay outcomes deposited in PubChem by several laboratories.
# Smad3 inh = Smad3 (human) transcription factor binding inhibition; TR-FRET Smad3/Dy647-FoxH1 peptide binding, europium anti-His; inhibition, % at 25 µM; 0.29% of 88,000 active;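 active means compounds that reduce the energy-transfer binding signal between the protein and its labelled peptide by more than half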;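 further: 0% = Smad3 plus labelled peptide maximal FRET and 100% = peptide-only background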
# ERa SRC1 pot = enhances coactivator binding to human estrogen receptor alpha; P03372; TR-FRET ERalpha-LBD/SRC-Cy5 coactivator binding, 2 h; 100 = basal binding, no effect; coactivator binding (% of control), % at 25.6 µM; 1.3% of 86,000 active; in the data active means activity above about 200%;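 further: binding measured in presence of low estradiol as agonist stimulus; 0% = peptide alone without receptor and 100% = receptor with peptide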
# Target sequence (P03372 whole entry, looked up, the tested form may be a part): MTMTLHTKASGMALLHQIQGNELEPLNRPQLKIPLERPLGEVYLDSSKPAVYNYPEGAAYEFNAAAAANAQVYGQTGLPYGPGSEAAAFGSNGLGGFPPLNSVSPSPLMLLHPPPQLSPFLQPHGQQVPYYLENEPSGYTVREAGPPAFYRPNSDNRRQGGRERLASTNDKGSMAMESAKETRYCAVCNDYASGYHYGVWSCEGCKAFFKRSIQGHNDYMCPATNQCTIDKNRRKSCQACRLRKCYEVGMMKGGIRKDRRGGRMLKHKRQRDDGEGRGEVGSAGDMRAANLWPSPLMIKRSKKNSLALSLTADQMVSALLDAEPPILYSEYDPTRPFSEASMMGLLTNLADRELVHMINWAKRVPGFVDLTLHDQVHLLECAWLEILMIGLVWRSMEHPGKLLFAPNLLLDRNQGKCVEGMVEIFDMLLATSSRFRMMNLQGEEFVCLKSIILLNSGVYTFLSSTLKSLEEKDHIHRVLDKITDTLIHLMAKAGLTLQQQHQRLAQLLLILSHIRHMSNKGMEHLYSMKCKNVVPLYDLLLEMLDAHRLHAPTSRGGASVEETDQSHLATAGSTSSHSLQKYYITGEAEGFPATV
# ERb SRC1 inh = blocks coactivator binding to human estrogen receptor beta; Q92731; TR-FRET ER-beta LBD / SRC1-Cy5 peptide binding; receptor agonist-loaded with 1 µM estradiol; inhibition, % at 25.6 µM; 1.3% of 86,000 active; AID 633;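 active means compounds whose percent inhibition of the receptor-coactivator binding signal exceeds about 50% in the single-dose screen, limit read from the data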;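 further: 0% = receptor plus peptide wells without compound and 100% = peptide-only wells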
# Candida biofilm = kills Candida albicans biofilms; 0.14% of 85,000 active; C. albicans biofilm + clotrimazole, Alamar Blue; inhibition, % at 6 µM;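 active means inhibition above 20%; inactive means inhibition below 20%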;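 further: preformed 24 hr biofilms exposed to compound for 48 hr; 0% = biofilm without compound and 100% = blank killed by clotrimazole plus chlorhexidine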
# HePTP inh = human HePTP phosphatase inhibition; inhibition, % at 20 µM; 0.64% of 110,000 active; P35236; recombinant HePTP phosphatase activity, OD absorbance; in the data active means inhibition above about 50%;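 further: plate controls were vehicle for no effect and reference inhibitor for full effect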
# ERa coact inh = blocks coactivator binding to human estrogen receptor alpha; P03372; TR-FRET ER-alpha LBD / SRC-1 peptide, estradiol-bound; inhibition, % at 25.6 µM; 1.7% of 86,000 active; AID 629; in the data active means inhibition above about 50%;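 further: 0% = receptor plus peptide control and 100% = peptide only without receptor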
# Numbers without * were called inactive; x = no result shown; [ ] = another dose, or the depositor's remark. A selection: hits, their analogues and other compounds. The true share with any hit is near 2.9%.
SMILES,Smad3 inh,ERa SRC1 pot,ERb SRC1 inh,Candida biofilm,HePTP inh,ERa coact inh
Cc1ccc(CCNS(=O)(=O)c2cnc[nH]2)cc1,-9,123,70*,5,-2,10
Cc1cccc(N2C(=O)CC(N3CCN(C(c4ccccc4)c4ccccc4)CC3)C2=O)c1 (stereo not drawn),x,x,x,x,5,x
COc1cc(OC)cc(C(=O)OCc2cc3ccccc3[nH]c2=O)c1,-17,499*[fluorescence artefact?],8,4,2,-12
COC(=O)c1cccc(OC)c1[N+](=O)[O-],x,x,x,x,3,x
O=c1c2c3c(sc2nc2n1CCCCC2)CCC3,12,90,4,4,x,11
COc1ccccc1CNC(=O)COC(=O)c1cnccn1,6,115,7,4,0,2
CCOc1ccc(-c2nnn(CC(=O)c3ccc4c(c3)OCCO4)n2)cc1OCC,-2,385*[fluorescence artefact?],26,0,0,13
Cc1cc([N+](=O)[O-])ccc1-c1ccc(C(=O)Nc2ccc(-c3nc4ccccc4o3)c(O)c2)o1,x,x,x,x,-14,x
N=C1S/C(=C\c2ccc(-c3cccc(C(=O)O)c3)o2)C(=O)N1c1ccc2c(c1)OCO2,x,x,x,x,103*,x
O[C@@H](C1=C/C(=C\c2ccncc2)c2ccccc21)c1ccncc1,76*,x,x,x,x,x
COc1ccc2c(=O)c(-c3cnn(-c4ccccc4)c3)c(C)oc2c1,16,112,-7,-3,x,0
Cc1ccc2nc(SCC(=O)Nc3cc(C)on3)[nH]c2c1,-8,107,26,4,8,9
Cc1cccc(-n2c(SCCC(=O)O)nnc2-c2cccs2)c1C,9,93,50*,8,-4,0
COc1cc(C(=O)Oc2c(CN3CCOCC3)cc(Cl)c3cccnc23)cc(OC)c1OC,10,218*,5,-5,8,-10
N#Cc1c(-c2ccc(Br)cc2)nc2n(c1=O)CCCS2,-4,239*,17,3,x,10
Cc1c(C(=O)OCC(C)C)[nH]c2c1C(=O)CC(c1ccco1)C2 (stereo not drawn),15,96,36,2,-3,38
CC(=O)NC(=O)c1ccccc1OCC(=O)c1ccc(Br)cc1,x,x,x,x,55*,x
Cc1cc(C(=O)OCC(=O)c2ccc(Br)s2)no1,17,58,48,1,13,58*
Cc1ccc(NC(=O)c2noc3c2CCCCC3)cc1,-1,125,-11,0,4,-6
CCn1c(SCC(=O)Nc2ccc(NC(=O)c3ccco3)c(OC)c2)nc2ccccc2c1=O,-17,154,43,3,8,65*
COc1ccc(NC(=O)C2CCCO2)cc1OC (stereo not drawn),72*,107,0,3,x,1
O=C(NCCCN1CCOCC1)c1cc2c(=O)[nH]c3ccccc3c2s1,-1,224*,-8,10,7,-5
Cc1cc2cc3c(cc2nc1SCC(=O)N1c2ccccc2CC1C)OCO3 (stereo not drawn),-2,162,48,5,x,51*[fluorescence artefact?]
Cc1sc(NC(=O)CCC2CCCCC2)nc1-c1ccccc1,x,x,x,x,102*,x
Cn1nnnc1SCC(=O)Nc1nc(-c2ccccc2)c(-c2ccccc2)o1,-3,391*,-27,-5,11,-36
SMILES,Smad3 inh,ERa SRC1 pot,ERb SRC1 inh,Candida biofilm,HePTP inh,ERa coact inh
CCN(CC)c1ccc(N2C(=O)/C(=C/c3ccc(C(=O)OC)cc3)SC2=S)cc1,x,x,x,x,7,x
CCc1[nH]nc2c1C(c1cccc(OC(=O)N3CCOCC3)c1)C(C#N)=C(N)O2 (stereo not drawn),0,563*,-4,8,-1,-32
Cc1cc(NC(=O)c2cc(-c3ccc(C)o3)nc3ccccc23)no1,x,x,x,x,16,x
Cc1ccc2cccc(S(=O)(=O)Nc3ccc4c(c3)OCO4)c2n1,6,25,75*[fluorescence artefact?],4,-4,83*[fluorescence artefact?]
CCc1ccccc1NC(=O)/C(=C/c1ccco1)c1ccccc1,81*[fluorescence artefact?],82,-2,67*,x,5
CC(NC(=O)/C(C#N)=C/c1ccc(N(C)C)cc1)c1ccccc1 (stereo not drawn),x,x,x,x,2,x
O=C(NC(=S)Nc1ccc2oc(-c3ccccc3)nc2c1)c1ccccc1,x,x,x,x,103*,x
COc1ccc(S(=O)(=O)N2CCN(Cc3ccc([N+](=O)[O-])cc3)CC2)cc1,x,x,x,x,57*,x
COc1ccc(C(=O)Nc2sc3c(c2C(=O)NCc2ccco2)CCCC3)cc1OC,1,228*,11,6,x,10
Clc1ccc(Br)cc1-c1nc(-c2cccnc2)no1,10,207*[fluorescence artefact?],27,2,-6,38
O=C1c2ccccc2C(=O)N1Cc1nc2ccccc2c(=O)n1Cc1ccco1,-8,249*,58*[fluorescence artefact?],5,3,59*[fluorescence artefact?]
Clc1ccc(-c2nnc3sc(-c4ccccn4)nn23)cc1,-2,105,7,4,3,9
Cc1cc(C)c2nc3s/c(=C\c4ccc(-c5cc(C)c(C)cc5[N+](=O)[O-])o4)c(=O)n3c2c1,x,x,x,x,-2,x
O=C(COC(=O)c1ccc(Cl)c(S(=O)(=O)N2CCCC2)c1)NC1CCCC1,-2,88,17,4,-6,12
CCc1nnc(NC(=O)CSc2ncnc3c2oc2ccccc23)s1,-10,238*[fluorescence artefact?],16,2,8,-18
Cc1oc2c(cc(NS(=O)(=O)c3ccc4c5c(cccc35)C(=O)N4)c3ccccc32)c1C(=O)OC(C)C,4,20,57*,7,x,93*[fluorescence artefact?]
COc1ccc(CN2CCN(C(=O)c3cccs3)CC2)c(OC)c1,x,x,x,x,8,x
O=C(CSc1ncnc2c1oc1ccccc12)Nc1cccc(Cl)c1,23,373*[fluorescence artefact?],26,7,13,6
COc1cc(OC)c(/C=N/N2CCN(c3ccccc3)CC2)c(OC)c1,x,x,x,x,4,x
CCCOc1ccc(-c2nc(C#N)c(N3CCC(C(N)=O)CC3)o2)cc1,7,90,-12,5,x,-3
CN1C(=O)c2ccccc2C(C(=O)NCC2CCCO2)C1c1c[nH]c2ccccc12 (stereo not drawn),4,97,81*[fluorescence artefact?],6,2,-6
CC1=CC(=O)C=C(C)C1=NOC(=O)c1cccc([N+](=O)[O-])c1,10,95,4,86*,x,4
CC(=O)Nc1ccc(NC(=O)c2ccc(N3C(=O)c4ccc(C(=O)Nc5ccc(NC(C)=O)cc5)cc4C3=O)cc2)cc1,x,x,x,x,11,x
NN1C(=O)/C(=C/c2ccc(Cl)cc2)N=C1c1ccccc1,x,x,x,x,-4,x
CCOc1ccc2nc(COC(=O)c3ccco3)c(C(C)=O)[n+]([O-])c2c1,10,66,22,5,-10,17
